Data taken from PubChem BioAssay AID1159580 (chemical genetic matrix, 2015).
Hit rate of the full screen: of about 5,500 compounds, about 2,000 (36%) were called active. Roughly 18% stayed inconclusive and do not appear here. Cut-off read from the data, not from the text of the source: active = normalized growth mostly below about 0.91 (no sharp cut-off); inconclusive = no clear call, values can overlap the other calls; inactive = mostly above about 0.92. The list shows a part of the results.

Assay: chemical genetic growth profiling, strain panel (AID 1159580);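 note: tested at 20 µM; growth read once vehicle control cultures reached saturation at 30 °C; 1 = growth at the plate median or of vehicle wells; lower values mean less growth of the strain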
Conditions: growth OD

Measured: normalized growth

CNNC
inactive: S. cerevisiae deletion strains, locus YJR075W, strain HOC1, hits give low values 1.02 | S. cerevisiae deletion strains, locus YKL009W, strain mrt4, hits give low values 0.981 | S. cerevisiae deletion strains, locus YKL068W, hits give low values 1.01 | S. cerevisiae deletion strains, locus YKL085W, strain MDH1 (second series), hits give low values 1.01 | S. cerevisiae deletion strains, locus YKL085W, strain MDH1, hits give low values 1.01 | S. cerevisiae deletion strains, locus YKL160W, strain elf1, hits give low values 0.99 | S. cerevisiae deletion strains, locus YKL190W, strain CNB1, hits give low values 1.02 | S. cerevisiae deletion strains, locus YKR001C, strain vps1, hits give low values 1.01 | S. cerevisiae deletion strains, locus YKR026C, strain gcn3, hits give low values 1.02 | S. cerevisiae deletion strains, locus YKR091W, strain srl3, hits give low values 1.02 | S. cerevisiae deletion strains, locus YLL001W, strain dnm1, hits give low values 1.02 | S. cerevisiae deletion strains, locus YLL026W, hits give low values 1 | S. cerevisiae deletion strains, locus YLL041C, strain sdh2, hits give low values 1.02 | S. cerevisiae deletion strains, locus YLR027C, strain aat2, hits give low values 1.01 | S. cerevisiae deletion strains, locus YLR039C, strain RIC1, hits give low values 1.09 | S. cerevisiae deletion strains, locus YLR058C, strain SHM2, hits give low values 1.02 | S. cerevisiae deletion strains, locus YLR102C, strain apc9, hits give low values 0.998 | S. cerevisiae deletion strains, locus YLR221C, strain rsa3, hits give low values 1.01 | S. cerevisiae deletion strains, locus YLR258W, strain gsy2, hits give low values 1.01 | S. cerevisiae deletion strains, locus YLR262C, strain YPT6 (second series), hits give low values 1.01 | S. cerevisiae deletion strains, locus YLR262C, strain YPT6, hits give low values 1.09 | S. cerevisiae deletion strains, locus YLR268W, strain sec22, hits give low values 1.02 | S. cerevisiae deletion strains, locus YLR320W, strain mms22, hits give low values 1.01 | S. cerevisiae deletion strains, locus YLR330W, strain CHS5, hits give low values 1.02 | S. cerevisiae deletion strains, locus YLR342W, strain FKS1 (second series), hits give low values 1.01 | S. cerevisiae deletion strains, locus YLR342W, strain FKS1, hits give low values 1.01 | S. cerevisiae deletion strains, locus YLR357W, strain rsc2, hits give low values 0.986 | S. cerevisiae deletion strains, locus YLR370C, strain arc18, hits give low values 1.01 | S. cerevisiae deletion strains, locus YLR371W, strain rom2, hits give low values 1 | S. cerevisiae deletion strains, locus YLR384C, strain iki3, hits give low values 1.01 | S. cerevisiae deletion strains, locus YLR418C, strain cdc73, hits give low values 0.997 | S. cerevisiae deletion strains, locus YML016C, strain PPZ1, hits give low values 1.02 | S. cerevisiae deletion strains, locus YML032C, strain rad52, hits give low values 0.97 | S. cerevisiae deletion strains, locus YML120C, strain ndi1, hits give low values 1.03 | S. cerevisiae deletion strains, locus YML124C, strain tub3, hits give low values 1.01 | S. cerevisiae deletion strains, locus YMR058W, strain fet3, hits give low values 1.01 | S. cerevisiae deletion strains, locus YMR078C, strain ctf18, hits give low values 0.994 | S. cerevisiae deletion strains, locus YMR125W, strain sto1, hits give low values 1 | S. cerevisiae deletion strains, locus YMR129W, hits give low values 0.999 | S. cerevisiae deletion strains, locus YMR205C, strain PFK2, hits give low values 1.02 | S. cerevisiae deletion strains, locus YMR223W, strain ubp8, hits give low values 1 | S. cerevisiae deletion strains, locus YMR231W, strain pep5, hits give low values 1.01 | S. cerevisiae deletion strains, locus YMR263W, strain SAP30, hits give low values 1.03 | S. cerevisiae deletion strains, locus YMR307W, strain GAS1, hits give low values 1.04 | S. cerevisiae deletion strains, locus YNL067W, strain RPL9B, hits give low values 1.03 | S. cerevisiae deletion strains, locus YNL071W, strain lat1, hits give low values 0.989 | S. cerevisiae deletion strains, locus YNL128W, strain TEP1, hits give low values 1.03 | S. cerevisiae deletion strains, locus YNL153C, strain GIM3, hits give low values 1.03 | S. cerevisiae deletion strains, locus YNL209W, strain ssb2, hits give low values 1.01 | S. cerevisiae deletion strains, locus YNL233W, strain BNI4, hits give low values 1.03 | S. cerevisiae deletion strains, locus YNL248C, strain rpa49, hits give low values 1.03 | S. cerevisiae deletion strains, locus YNL250W, strain rad50, hits give low values 0.997 | S. cerevisiae deletion strains, locus YNL271C, strain bni1, hits give low values 1.01 | S. cerevisiae deletion strains, locus YNL298W, strain CLA4, hits give low values 0.994 | S. cerevisiae deletion strains, locus YNL307C, strain MCK1, hits give low values 0.998 | S. cerevisiae deletion strains, locus YNL322C, strain KRE1 (second series), hits give low values 1.02 | S. cerevisiae deletion strains, locus YNL322C, strain KRE1, hits give low values 1.03 | S. cerevisiae deletion strains, locus YNR049C, strain mso1, hits give low values 1 | S. cerevisiae deletion strains, locus YNR052C, strain pop2, hits give low values 0.994 | S. cerevisiae deletion strains, locus YOL006C, strain TOP1, hits give low values 1.08 | S. cerevisiae deletion strains, locus YOL012C, strain htz1 1.09 | S. cerevisiae deletion strains, locus YOL147C, strain pex11, hits give low values 0.995 | S. cerevisiae deletion strains, locus YOR001W, strain rrp6, hits give low values 1.02 | S. cerevisiae deletion strains, locus YOR061W, strain CKA2, hits give low values 1.02 | S. cerevisiae deletion strains, locus YOR069W, strain VPS5, hits give low values 1.01 | S. cerevisiae deletion strains, locus YOR070C, strain gyp1, hits give low values 1.01 | S. cerevisiae deletion strains, locus YOR080W, strain dia2, hits give low values 0.99 | S. cerevisiae deletion strains, locus YOR083W, strain WHI5, hits give low values 1.01 | S. cerevisiae deletion strains, locus YOR106W, strain vam3, hits give low values 1.02 | S. cerevisiae deletion strains, locus YOR136W, strain idh2, hits give low values 0.994 | S. cerevisiae deletion strains, locus YOR144C, strain elg1, hits give low values 1 | S. cerevisiae deletion strains, locus YOR184W, strain ser1, hits give low values 1 | S. cerevisiae deletion strains, locus YOR265W, strain rbl2, hits give low values 1.02 | S. cerevisiae deletion strains, locus YOR270C, strain vph1, hits give low values 1.1 | S. cerevisiae deletion strains, locus YOR290C, strain snf2, hits give low values 1.03 | S. cerevisiae deletion strains, locus YOR316C, strain cot1, hits give low values 1.01 | S. cerevisiae deletion strains, locus YPL051W, strain arl3, hits give low values 1 | S. cerevisiae deletion strains, locus YPL055C, strain LGE1, hits give low values 1.06 | S. cerevisiae deletion strains, locus YPL078C, strain atp4, hits give low values 1.01 | S. cerevisiae deletion strains, locus YPL106C, strain sse1, hits give low values 1 | S. cerevisiae deletion strains, locus YPL240C, strain hsp82, hits give low values 1.01 | S. cerevisiae deletion strains, locus YPL241C, strain CIN2, hits give low values 1.02 | S. cerevisiae deletion strains, locus YPR119W, strain clb2, hits give low values 1 | S. cerevisiae deletion strains, locus YPR141C, strain kar3, hits give low values 1.01 | S. cerevisiae deletion strains, locus YPR163C, strain tif3, hits give low values 0.994 | S. cerevisiae deletion strains, locus YPR167C, strain met16, hits give low values 1 | S. cerevisiae deletion strains, strain wtn01, hits give low values 1.02 | S. cerevisiae strains, strain wild type, hits give low values 1.01
